Measurements: PubChem BioAssay AID504706 (National Center for Advancing Translational Sciences (NCATS), 2011)
Among all 320,000 compounds or so, about 200 (0.062%) were called active. Where a call stands in place of a potency, no number is given. Inconclusive results (about 6%) are left out. Calls come from the whole dose curve; as a rule, active = well fitted activation curve with a large enough effect; inconclusive = small, poorly fitted or top-dose-only effect; inactive = no such curve, though single readings can be large or run the other way. Many of the other results were omitted from the sample, so actives are more common in it than they were.

assay: qHTS assay for re-activators of p53 using a Luc reporter; conditions: H1299 p53-A138V BP100-luciferase reporter, luminescence, 24 h; series mostly up to 92.2 µM; note: nearly all actives have a fitted effect of over 45% in size
Source text: The p53 tumor suppressor plays a key role in suppression of tumorigenesis and in human carcinogenesis. It is frequently found inactivated in human cancers, mainly by point mutation. These point mutations are found in a wide variety of human cancers and a majority of them affect the DNA binding domain of the protein. The point mutations either alter native p53 conformation or abolish DNA contact. Additionally, cancer cells with p53 mutations are more resistant to chemo-radiation therapies. In order to find activators to reactivate this important protein, a cell-based screen for p53-dependent luciferase-reporter expression was developed. A p53-null H1299 lung cancer cell line was stably co-transfected with a temperature sensitive p53 mutant, p53-A138V, and a p53-responsive BP100-luciferase reporter. This cell model has previously been characterized in a gene chip profiling experiment for p53 activation. By lowering the culture temperature from 37 deg C (mutant p53 conformation) to 32 deg C (w.t. p53 conformation), a 30-60 fold increase in activation of luciferase activity is observed. At assay temperate, 37 deg C, basal reporter expression is very low and after the addition of detection reagent, a luminescent read-out is carried out. NIH Chemical Genomics Center [NCGC] NIH Molecular Libraries Probe Production Centers Network [MLPCN] MLPCN Grant: DA031088-01A1 Assay Provider (PI): Yi Sung, University of Michigan at Ann Arbor
5ul of 1000 cells per well are dispensed in all wells except column 4, into white solid-bottom TC-treated Kalypsys plates. The cells are kept in Opti-MEM and supplemented with 10% FBS and dispensed using a Multidrop (Thermo). Then using the Kalypsys pin-tool, 23nl of compounds are pinned. The compounds are starting concentration at 10mM, with 1:5 dilution, 4 points, and the control compound nocodazole is pinned in column 1 at 25mM, 1:3 dilution, in duplicate, 25mM nocodazole is pinned in column 2. Please note, all concentrations are working concentrations. 5ul of 1pM purified luciferase enzyme is dispensed using the Kalypsys dispenser in column 4. Plates are incubated for 24 hrs at 37 deg C, 5% CO2, and 95% humidity. Then 4ul of the detection reagent Amplite (ABD Bioquest) is added using the Kalypsys dispenser. Plates are incubated for 10 min at ambient room temperature and are then read on the ViewLux (Perkin Elmer) using a clear filter for a luminescent read-out.
Potency is the fitted concentration of half-maximal effect.

Compound	Potency
C=CC[C@@H](CC(=O)N[C@H](CO)Cc1ccccc1)C(=O)N[C@H](C)COC(=O)[C@@H](CC=C)Cc1ccc(F)cc1	inactive
C#CCOCCOCCOCCNc1nc(N2CCN(C(=O)[C@H](CCC(=O)O)n3cc(CN)nn3)CC2)nc(N2CCN(C(=O)[C@H](CCC(=O)O)n3cc(CN)nn3)CC2)n1	inactive
CCNC(=O)CSc1nc(-c2ccccc2)cs1	inactive
O=C(NCCC(=O)N1O[C@@H]2C=C[C@H]1C2)OCC1c2ccccc2-c2ccccc21	inactive
CN(C(=O)c1cccc(NC(=O)Cc2ccc([N+](=O)[O-])cc2)c1)C1CCC1	inactive
CCN(CC)C(=O)[C@H]1C[C@H](CC(=O)NCC23CC4CC(CC(C4)C2)C3)C(=O)N2CCc3c([nH]c4cc(CCC(=O)N(C)C)ccc34)[C@]12C	inactive
CNC[C@@H]1Oc2c(NS(C)(=O)=O)cccc2C(=O)N([C@@H](C)CO)C[C@H]1C	inactive
COc1ccc(/C=C(\C#N)c2c[nH]c3ccccc23)cc1	31.6 µM (active)
O=C1c2ccccc2[C@@H]2C[C@@H](O)[C@H](Nc3ccccc3Cl)CCN12	inactive
COc1cc(C)ccc1OCC(=O)OCC(=O)c1ccc[nH]1	inactive
COc1ccccc1N(CC(=O)Nc1ccc(C)cc1Cl)S(=O)(=O)c1cccs1	inactive
COc1ccc(C/C(C)=N/NC(=O)c2cc(C)oc2C)cc1	inactive
O=C(CSc1ncn[nH]1)Nc1ccc(Br)cc1Br	inactive
COc1ccc(-c2nn(-c3ccccc3)cc2/C=N/Nc2ccccn2)cc1OC	inactive
COc1cccc(-c2sc3ccc(OC)cc3c2-c2ccc(OCCN3CCCCC3)cc2)c1	inactive
O=C(N/N=C/c1ccc(Cl)c(Cl)c1)c1ccc2nc[nH]c2c1	inactive
COc1cc(C(=O)OCc2cc(=O)n3ccsc3n2)ccc1OC(C)C	inactive
O=C1CCC/C=C\C[C@@H](CC(=O)N(CCO)Cc2ccccc2)C(=O)NCCO1	inactive
Oc1ccc(Br)cc1/C=N/Nc1ccccn1	28.2 µM (active)
COc1ccc2[nH]cc(/C=C(/C#N)S(=O)(=O)c3ccccc3)c2c1	inactive

Compound	Potency
Cc1noc(C)c1S(=O)(=O)N(C)C[C@H]1Oc2c(NC(=O)Nc3ccc4c(c3)OCO4)cccc2C(=O)N([C@H](C)CO)C[C@@H]1C	inactive
CSc1ccc(/C=N/NC(=O)c2cccc(Cl)c2)cc1	10 µM (active)
CC(C)(C)OC(=O)C1=C(CO)CS[C@@H]2[C@H](NC(=O)Cc3ccccc3)C(=O)N12	inactive
Cc1cc(C(=O)N/N=C/c2ccc(N3CCOCC3)cc2)c(C)o1	inactive
C=CC1=C(C(=O)O)N2C(=O)[C@@H](NC(=O)/C(=N\OCC(=O)O)c3csc(N)n3)[C@H]2SC1	inactive
Cc1cccc(-c2noc(CCC(=O)NC3CCCC3)n2)c1	inactive
CC[C@]12c3[nH]c4ccc(Cl)cc4c3CCN1C(=O)[C@@H](CC(=O)NCCCOC)C[C@@H]2C(=O)N1CCN(C(=O)C2CC2)CC1	inactive
Cc1ccsc1C(=O)NNC(=O)COc1ccc(Br)cc1	inactive
O=C1N[C@@H](c2ccccc2)COC(=O)[C@H](Cc2ccc(F)cc2)C/C=C\C[C@@H]1CC(=O)N(CCO)Cc1ccccc1	inactive
CC(=O)Nc1ccc(/C=C/C(=O)c2ccccc2)cc1	15.8 µM (active)
CN(C(=O)CSc1cccc[n+]1[O-])C1CCCCC1	inactive
C[C@H](CO)N1C[C@H](C)[C@@H](CN(C)Cc2ccc(-c3ccccc3)cc2)Oc2ccc(NC(=O)Cn3cnnn3)cc2C1=O	inactive
COc1cccc(/C(C)=N/Nc2ncc(Cl)cc2Cl)c1	5.01 µM (active)
O=C1[C@@H](c2ccccc2)[C@@H](c2ccccc2)N1c1cccnc1	inactive
O=C(CSc1ncn[nH]1)Nc1nc(-c2cccc([N+](=O)[O-])c2)cs1	inactive
CCCCNS(=O)(=O)CCNCc1ccccc1OC	inactive
CCN(C(=O)CSc1nnnn1-c1ccc(OC)cc1)C1CCS(=O)(=O)C1 (stereo not given)	inactive
COC(=O)[C@]1(Cc2ccccc2)N[C@H](CN(C)S(=O)(=O)c2ccc(OC(F)(F)F)cc2)[C@@H]2C(=O)N(C)C(=O)[C@@H]21	inactive
CC(C)(C)OC(=O)C[C@@H]1C/C=C\C[C@@H](CC(=O)N[C@@H](CO)Cc2ccccc2)C(=O)N2CCC[C@H]2COC1=O	inactive
Cc1cccc(C)c1Nc1nnc(SCC(=O)NCCCN2CCCC2=O)s1	inactive
